Laboratory results from PubChem BioAssay (NCI).
The panel holds about 83,000 compounds, 20% with a hit somewhere; the sample as a whole holds those more often.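 Testing used 96-well plates and a 48-hour single-concentration exposure. Example: -40 means 40% of the starting cells died.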 Calls of active or inactive are those of the source. How the source made its calls: active means growth percent below 10; inactive means the rest.

Key:
Experiment in all cases: NCI-60 one-dose screen, 48 h (100 = growth as untreated, 0 = no growth, -100 = all killed)
Settings in all cases: 10 µM
T-47D breast = test system: T-47D breast
BT-549 breast = test system: BT-549 breast
MDA-MB-435 melanoma = test system: MDA-MB-435 melanoma
SW-620 colon = test system: SW-620 colon
MCF7 breast = test system: MCF7 breast
HCT-116 colon = test system: HCT-116 colon
HCC-2998 colon = test system: HCC-2998 colon
KM12 colon = test system: KM12 colon

Measured: growth

CCC(O)c1ccc(Br)cc1NC(=O)c1cccc(Cl)c1 (centres undefined)
inactive: T-47D breast 20.8% | BT-549 breast 42.7% | MDA-MB-435 melanoma 16.9% | SW-620 colon 13.8% | MCF7 breast 14.4% | HCT-116 colon 20.7% | HCC-2998 colon 19.1% | KM12 colon 26.3%

CC(=O)[C@H]1CC[C@H]2[C@@H]3CC[C@@H]4CC=C(C=O)C[C@]4(C)[C@H]3CC[C@]12C
inactive: T-47D breast 85.6% | BT-549 breast 85.8% | MDA-MB-435 melanoma 97.3% | SW-620 colon 106% | MCF7 breast 81.1% | HCT-116 colon 87% | HCC-2998 colon 89.5% | KM12 colon 104%

COc1ccc(/C=C2\CCC3C(CCCC34OCCO4)C2=O)cc1 (centres undefined)
inactive: T-47D breast 75.4% | BT-549 breast 88.4% | MDA-MB-435 melanoma 29.9% | SW-620 colon 75.6% | MCF7 breast 70.6% | HCT-116 colon 92.4% | HCC-2998 colon 92.4% | KM12 colon 67.7%

O=[N+]([O-])c1ccc(-c2nc(Cl)c3c(n2)CCCC3)o1
inactive: T-47D breast 89.9% | BT-549 breast 83.1% | MDA-MB-435 melanoma 87.6% | SW-620 colon 56.8% | MCF7 breast 46.9% | HCT-116 colon 55.2% | HCC-2998 colon 92.4% | KM12 colon 96.5%

CC(C)c1[nH]nc2c(NCc3ccc(-c4ccccn4)cc3)nc(SCCN)nc12
active: T-47D breast -15.6% | BT-549 breast -32% | MDA-MB-435 melanoma -39.6% | SW-620 colon 5.99% | MCF7 breast 1.59% | HCT-116 colon 5.28% | HCC-2998 colon -22.9% | KM12 colon 5.47%

Cc1ccc(NS(=O)(=O)c2ccccc2)c(NS(=O)(=O)c2ccccc2)c1
inactive: T-47D breast 101% | BT-549 breast 104% | MDA-MB-435 melanoma 106% | SW-620 colon 95.1% | MCF7 breast 104% | HCT-116 colon 93.7% | HCC-2998 colon 106% | KM12 colon 103%

CS(=O)(=O)Nc1ccc(OCc2nnc(-c3ccc(Cl)cc3)o2)c(F)c1
inactive: T-47D breast 63.1% | BT-549 breast 89.4% | MDA-MB-435 melanoma 104% | SW-620 colon 108% | MCF7 breast 81.7% | HCT-116 colon 86.9% | HCC-2998 colon 101% | KM12 colon 98.6%

COc1ccc(S(=O)(=O)Nc2cc(/C=C\c3cc(OC)c(OC)c(OC)c3)ccc2OC)cc1
inactive: T-47D breast 71.7% | BT-549 breast 26.9% | SW-620 colon 21.3% | HCC-2998 colon 16%
active: MDA-MB-435 melanoma -37.9% | MCF7 breast -9.99% | HCT-116 colon 4.3% | KM12 colon -5.35%

COc1ccc(-c2cc(/C=C3\C(=O)Nc4cc(Cl)ccc43)[nH]n2)cc1OC
active: MDA-MB-435 melanoma 7.28%
inactive: T-47D breast 96.5% | BT-549 breast 80.1% | SW-620 colon 47.1% | MCF7 breast 32.2% | HCT-116 colon 50.9% | HCC-2998 colon 98.8% | KM12 colon 64.4%

C[C@@H]1N=C(c2ccc(Br)cc2)Nc2nc3ccccn3c2C1=O
active: MDA-MB-435 melanoma -13%
inactive: T-47D breast 67.2% | BT-549 breast 49.3% | SW-620 colon 38% | MCF7 breast 20.9% | HCT-116 colon 29.2% | HCC-2998 colon 69% | KM12 colon 29.6%

Cc1cc(C)c(/C=C2\C(=O)Nc3ccc(NC(=O)CCCCCCC(=O)NO)cc32)[nH]1
inactive: T-47D breast 15.3% | BT-549 breast 47.5% | MCF7 breast 12.2% | HCC-2998 colon 40.2% | KM12 colon 60.2%
active: MDA-MB-435 melanoma 2.24% | SW-620 colon 5.42% | HCT-116 colon -77.2%

O=C1c2cc(Cl)ccc2-c2c(O)cc(Cl)cc21
inactive: T-47D breast 63.9% | BT-549 breast 100% | MDA-MB-435 melanoma 106% | SW-620 colon 82.7% | MCF7 breast 77% | HCT-116 colon 22.2% | HCC-2998 colon 105% | KM12 colon 61%

CCCC(C)c1ccc(OCCCCCCN2CCNCC2)cc1 (centres undefined)
inactive: BT-549 breast 76.5% | MDA-MB-435 melanoma 28.9% | KM12 colon 15.1%
active: T-47D breast -12.7% | SW-620 colon -16.6% | MCF7 breast -23.2% | HCT-116 colon -6% | HCC-2998 colon -71.4%

COc1c(-c2c3sc(=O)[nH]c3nc3c2c(=O)[nH]n3C(C)C)cc2c(c1OC)OCO2
inactive: T-47D breast 98.6% | BT-549 breast 84.6% | MDA-MB-435 melanoma 90.9% | SW-620 colon 108% | MCF7 breast 106% | HCT-116 colon 101% | HCC-2998 colon 107% | KM12 colon 101%

Cc1cc(OI)c(C(C)C)cc1-c1cc(C(C)C)c(OI)cc1C
inactive: T-47D breast 81.6% | BT-549 breast 111% | MDA-MB-435 melanoma 112% | SW-620 colon 113% | MCF7 breast 92.6% | HCT-116 colon 101% | HCC-2998 colon 105% | KM12 colon 101%

COc1ccc(Nc2ccnc(N3CCN(c4ccnc5cc(Cl)ccc45)CC3)n2)cc1
inactive: HCC-2998 colon 15.8%
active: T-47D breast -7.73% | BT-549 breast -11.5% | MDA-MB-435 melanoma -4.38% | SW-620 colon 7.57% | MCF7 breast 2.5% | HCT-116 colon 0.434% | KM12 colon 2.49%

COc1ccc(Cn2cc3c(c2-c2cc(OC)c(OC)c(OC)c2)CCc2cnoc2-3)cc1N
inactive: T-47D breast 43.4% | BT-549 breast 26.3% | SW-620 colon 20.4% | MCF7 breast 16%
active: MDA-MB-435 melanoma -37% | HCT-116 colon 0.095% | HCC-2998 colon -9.27% | KM12 colon 1.77%

COc1ccc(Nc2nc(NCc3ccccc3)c3ccccc3n2)cc1
inactive: T-47D breast 45.6% | BT-549 breast 82.9% | MDA-MB-435 melanoma 84.2% | SW-620 colon 68.2% | MCF7 breast 67.4% | HCT-116 colon 29.8% | HCC-2998 colon 91.5% | KM12 colon 80.7%

FC(F)(F)c1ccc(-c2nc(-c3nc4cc(Cl)c(Cl)cc4[nH]3)c3ccccn23)cc1
inactive: T-47D breast 61.6% | BT-549 breast 88.2% | MDA-MB-435 melanoma 73.4% | SW-620 colon 80% | MCF7 breast 48% | HCT-116 colon 33.8% | HCC-2998 colon 83% | KM12 colon 52.8%

CCCCCC(CCC)COC(=O)c1ccc(OC)cc1 (centres undefined)
inactive: T-47D breast 87.7% | BT-549 breast 104% | MDA-MB-435 melanoma 106% | SW-620 colon 104% | MCF7 breast 92.5% | HCT-116 colon 100% | HCC-2998 colon 99.5% | KM12 colon 109%

COc1ccc(-n2nnc3c(sc4ccccc43)c2=O)cc1
active: HCT-116 colon 5.85%
inactive: T-47D breast 35.5% | BT-549 breast 102% | MDA-MB-435 melanoma 69% | SW-620 colon 83.9% | MCF7 breast 80.4% | HCC-2998 colon 74.9% | KM12 colon 70.2%

CCOC(=O)Nc1ccc2c(c1)C(=O)N(CCOC)c1ccccc1O2
inactive: T-47D breast 30.5% | BT-549 breast 52.8% | SW-620 colon 32% | MCF7 breast 14.4% | HCT-116 colon 24.4% | HCC-2998 colon 55.3% | KM12 colon 23%
active: MDA-MB-435 melanoma -14.2%

COc1cc(-c2n/c(=C\c3c(O)[nH]c4ccccc34)cc3c2=Nc2ccccc2-3)cc(OC)c1OC
inactive: T-47D breast 51.7% | SW-620 colon 33.4%
active: BT-549 breast 6.59% | MDA-MB-435 melanoma -7.06% | MCF7 breast 3.28% | HCT-116 colon 3.38% | HCC-2998 colon -20.4% | KM12 colon 5.99%

CCc1c(C)[nH]c(=O)c(C(N)=O)c1C#N
inactive: T-47D breast 94.1% | BT-549 breast 97.4% | MDA-MB-435 melanoma 101% | SW-620 colon 97.7% | MCF7 breast 97% | HCT-116 colon 95.7% | HCC-2998 colon 87.7% | KM12 colon 106%

Cc1ccc(-c2cc(-c3cccc(Nc4ccnc5cc(Cl)ccc45)c3)nc3nc(N)[nH]c(=O)c23)cc1
inactive: T-47D breast 35% | BT-549 breast 86.4% | MDA-MB-435 melanoma 99.8% | SW-620 colon 95.8% | MCF7 breast 72.5% | HCT-116 colon 91.3% | HCC-2998 colon 91.5% | KM12 colon 70.5%

Nc1ccc2c(c1)Cc1cc(N)c(Cl)cc1-2
inactive: T-47D breast 54.3% | BT-549 breast 90.3% | MDA-MB-435 melanoma 94.3% | SW-620 colon 108% | MCF7 breast 42.6% | HCT-116 colon 100% | HCC-2998 colon 103% | KM12 colon 108%

CCc1nn2c(-c3cc(OC)c(OC)c(OC)c3)c(-c3cc(OC)c(OC)c(OC)c3)nc2s1
inactive: T-47D breast 81.4% | BT-549 breast 89.6% | MDA-MB-435 melanoma 83.4% | SW-620 colon 86.3% | MCF7 breast 57.4% | HCT-116 colon 71.8% | HCC-2998 colon 102% | KM12 colon 100%

COc1ccc(C2C=C(c3ccc(Cl)cc3)N=C3SC=CN32)c(Br)c1 (centres undefined)
inactive: T-47D breast 71.8% | BT-549 breast 96.7% | MDA-MB-435 melanoma 69.2% | SW-620 colon 91.3% | MCF7 breast 75.3% | HCT-116 colon 54% | HCC-2998 colon 86.9% | KM12 colon 62.3%
